From ChEMBL document CHEMBL4513216, “Probing the Open Global Health Chemical Diversity Library for Multistage-Active Starting Points for Next-Generation Antimalarials” (ACS Infect Dis, 2020)
Hit rate of the full screen: of about 65,000 compounds, about 2,100 (3.2%) showed an effect of 50% or more. The median lay at about -52%. The list comes from a sample in which strong results are over-represented; it also holds similar structures and randomly drawn compounds.

test system: Plasmodium falciparum; assay: Screen against P. falciparum Asexual Blood Stage (ABS), at 5uM; type: functional, Dd2; settings: tested at 5 uM

First: CCc1nc(C2CCCN2CCCc2nc3ccccc3o2)no1 (stereo not given)
Second: c1ccc(-n2cc(CN3CCCC3Cn3cncn3)nn2)cc1 (stereo not given)
The INHIBITION of the first is lower: -157% for the first, -14% for the second.

Compared with `Cc1nc2ccccn2c1CC(=O)N[C@@H]1CC[C@@H](N2CCOCC2)[C@@H]1O`, `C[C@@H]1CN(C2(C(=O)N3CCOCC3)Cc3ccccc3C2)C[C@H](C)O1` is higher in INHIBITION: -72.5% for the first, -22.3% for the second.

First: NCc1ccccc1Sc1ccc(O)cc1
Second: CSc1ccc(CNc2n[nH]c(C)n2)cc1
The INHIBITION of the first is higher: 56.7% for the first, -43.7% for the second.

Going from `CN(C)CCNC(=O)c1cc(-c2cnc(N3CCCC3)nc2)cn1C` to `CN(C)CCN1CCCC12CCN(C(=O)c1ccco1)CC2`, the INHIBITION rises from -123% to 33.9%.

Compared with `C[C@@H]1CN(C2(C(=O)N3CCSCC3)Cc3ccccc3C2)C[C@H](C)O1`, `C[C@@H]1CN(C2(C(=O)N3CCNCC3)Cc3ccccc3C2)C[C@H](C)O1` is higher in INHIBITION: -238% for the first, 63.4% for the second.

Compared with `CCc1noc(C(C)N(C)CC(=O)Nc2ccc(Cl)c(C(F)(F)F)c2)n1` (stereo not given), `CC(C)N(C)Cc1cncc2c1CCN(C(=O)c1ccccc1F)C2` is higher in INHIBITION: -75.8% for the first, -44.1% for the second.

First: CC(Cn1cccn1)NC(=O)N1CCN(Cc2ccsc2)CC1 (stereo not given)
Second: CC(Cn1ccnc1)NC(=O)N1CCN(Cc2ccsc2)CC1 (stereo not given)
The INHIBITION of the first is lower: -55.3% for the first, 58.4% for the second.

Compared with `CC(Cn1ccnc1)NC(=O)N1CCN(Cc2ccncc2)CC1` (stereo not given), `CC(C)NC(=O)N1CCC2(CC1)C(=O)NCCN2Cc1ccccc1` is higher in INHIBITION: -125% for the first, -105% for the second.

First: NC(=O)c1c(-c2ccc(Cl)cc2Cl)csc1NC(=O)CCCC(=O)O
Second: O=C(CN1CCC(C(=O)c2cc(F)ccc2F)CC1)NC1CCCC1
The INHIBITION of the first is lower: -162% for the first, -63.8% for the second.

First: COc1ccc(-n2cc(CCO)cn2)cc1C
Second: COc1ccc(-c2nc(CCNC(=O)NC3CCC(O)CC3)co2)cc1 (stereo not given)
The INHIBITION of the first is lower: -136% for the first, -13.7% for the second.

Going from `Cc1ccc(CN2CCCC3(CCN(Cc4ccoc4)CC3)C2)cc1` to `Cc1ccc(CN2CCC3(CCCN(C(=O)N(C)C)C3)C2)cc1` (stereo not given), the INHIBITION falls from 79.8% to -59.2%.

Compared with `CN(C)CCN1CCCC12CCCN(Cc1ccoc1)C2` (stereo not given), `CN(C)CCN1CCCC12CCCN(Cc1ccco1)C2` (stereo not given) is lower in INHIBITION: 68.1% for the first, -71.8% for the second.

Going from `O=C1CC2(CCN(Cc3ncc[nH]3)CC2)CN1Cc1cc(F)cc(F)c1` to `O=C1CC2(CCN(Cc3ccoc3)CC2)CN1Cc1cc(F)cc(F)c1`, the INHIBITION rises from -147% to 56.5%.

Going from `CNC(=O)CN1CCOCC2(CCCN(Cc3ccoc3)C2)C1` (stereo not given) to `COc1ccc(CN2C[C@@H]3OCCN(CCN4CCCC4)[C@@H]3C2)cc1`, the INHIBITION rises from 33.7% to 64%.

First: O=C1CC2(CCN(CCO)CC2)CN1Cc1cc(F)cc(F)c1
Second: Fc1ccc(CN2C[C@@H]3OCCN(CCN4CCCC4)[C@@H]3C2)cc1
The INHIBITION of the first is higher: 19.3% for the first, -70.3% for the second.

Compared with `CC1CCCN(S(=O)(=O)NCCNC(=O)c2ncccc2O)C1` (stereo not given), `CC(=O)Nc1c(C)noc1C=Cc1ccc(S(=O)(=O)N2CCCC2)cc1` is higher in INHIBITION: -122% for the first, 11.8% for the second.

Going from `CCN(C)CC(=O)N1CCc2nc(NC)nc(C(=O)N3CCCC3)c2C1` to `CN(C)c1nc2c(c(N3CCC4(CC3)CNC(=O)C4)n1)CCCC2`, the INHIBITION rises from -14.4% to -6.41%.

Going from `CCS(=O)(=O)N1CCC2(CC1)CN(c1ccsc1)C(=O)CO2` to `O=S(=O)(N1CCCCC1)N1CCCN(CC2CCCO2)CC1` (stereo not given), the INHIBITION falls from -0.697% to -12.8%.

Going from `COc1ccc(CN2C[C@@H]3OCCN(CCN(C)C)[C@@H]3C2)cc1` to `COc1ccc(CN2C[C@@H]3OCCN(C)[C@@H]3C2)cc1`, the INHIBITION falls from 66.9% to -42.1%.

First: Cc1noc(C)c1CN1CCO[C@H]2CN(Cc3ccc(F)cc3)C[C@H]21
Second: Cc1noc(C)c1CN1CCO[C@H]2CN(Cc3cccc(F)c3)C[C@H]21
The INHIBITION of the first is higher: 55.3% for the first, -32.1% for the second.

First: Fc1ccc(CN2C[C@@H]3OCCN(CC4CCCO4)[C@@H]3C2)cc1 (stereo not given in full)
Second: COc1ccc(CN2C[C@@H]3OCCN(CC4CCCO4)[C@@H]3C2)cc1 (stereo not given in full)
The INHIBITION of the first is higher: -2.84% for the first, -115% for the second.

Compared with `CN(C)CCN1CCO[C@H]2CN(Cc3cnn(C)c3)C[C@H]21`, `CCCn1ccnc1CN1CCCC(O)(CN(C)C)CC1` (stereo not given) is higher in INHIBITION: -88.4% for the first, -44.8% for the second.

Going from `Cc1nn(C)c2c(NCc3ccc(F)cc3)nc(C3CC3)nc12` to `CNc1nc2cn(C3CCCC3)c(=O)c-2c[nH]1`, the INHIBITION falls from 40.3% to -45.905%.

First: CC(=O)N1CC[C@H]2[C@H](C[C@@H](Cn3cncn3)N2c2nccs2)C1
Second: CN(Cc1ccco1)[C@@H]1CN(Cc2nccs2)C[C@@H]2CCCO[C@@H]21
The INHIBITION of the first is lower: -33.8% for the first, 31.1% for the second.

Compared with `Nc1nc2cn(C3CCCC3)c(=O)c-2c[nH]1`, `CC1CCC(n2cc3nc(N)[nH]cc-3c2=O)CC1` (stereo not given) is lower in INHIBITION: 69.9% for the first, -68.9% for the second.

First: Cc1ccc(CN2C[C@@H]3CCCO[C@@H]3[C@H](N(C)Cc3ccco3)C2)o1
Second: CN(Cc1ccco1)[C@@H]1CN(Cc2cccs2)C[C@@H]2CCCO[C@@H]21
The INHIBITION of the first is lower: 39.7% for the first, 65.3% for the second.

Compared with `CN(Cc1ccco1)[C@@H]1CN(Cc2ccncc2)C[C@@H]2CCCO[C@@H]21`, `CN(Cc1ccco1)[C@@H]1CN(Cc2cccnc2)C[C@@H]2CCCO[C@@H]21` is higher in INHIBITION: 9.86% for the first, 29.1% for the second.

`CN(Cc1ccco1)[C@@H]1CN(Cc2ccoc2)C[C@@H]2CCCO[C@@H]21` showed an INHIBITION of 60.3%.
